# Results filed as inconclusive are left out. Some structures have more than one record in an assay (separate samples or runs), and their calls can disagree. The source made the active and inactive calls. Calls come from the whole dose curve; as a rule, active = well fitted curve in the direction sought with a large enough effect in the repeat runs; inconclusive = weak or mixed curves; inactive = no such curve, though single readings can be large; an effect the other way counts as inactive or inconclusive.
# Tested on: not listed separately
# Assay: qHTS assay to identify aromatase inhibitors - cell viability counter screen (AID 743084);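 note: cells stimulated with testosterone during compound exposure; nearly all actives have a fitted effect of over 55% in size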
# Conditions: MCF-7 aro ERE viability, CellTiter-Fluor, 24 h; series mostly up to 70.3 µM; activity change, negative = cytotoxicity: at the top concentration
# % is set by controls: 0 for no effect and ±100 for the full control effect; potency is the fitted concentration of half-maximal effect.
SMILES,"activity change, negative = cytotoxicity",Potency
CO[C@@H]1[C@@H](O[C@@H]2O[C@H](C)[C@@H](O[C@H]3C[C@@](C)(O)[C@@H](O)[C@H](C)O3)[C@H](N(C)C)[C@H]2O)[C@@H](CC=O)C[C@@H](C)[C@@H](O[C@@H]2CC[C@H](N(C)C)[C@@H](C)O2)/C=C/C=C/C[C@@H](C)OC(=O)C[C@H]1O,-2.18% [at 32.5 µM] (inactive),–
CC(C)CN(C[C@@H](O)[C@H](Cc1ccccc1)NC(=O)O[C@@H]1CCOC1)S(=O)(=O)c1ccc(N)cc1,0.469% (inactive),–
CCC(=O)NCCC1CCc2ccc3c(c21)CCO3 (centres undefined),1.24% (inactive),–
CC(C(=O)O)c1ccc(N2Cc3ccccc3C2=O)cc1 (centres undefined),4.09% (inactive),–
CC[C@@H]1/C=C(\C)C[C@H](C)C[C@H](OC)[C@H]2O[C@@](O)(C(=O)C(=O)N3CCCC[C@H]3C(=O)O[C@H](/C(C)=C/[C@@H]3CC[C@@H](Cl)[C@H](OC)C3)[C@H](C)[C@@H](O)CC1=O)[C@H](C)C[C@@H]2OC,-0.433% (inactive),–
O=C(O)[C@H](CC(=O)N1C[C@H]2CCCC[C@H]2C1)Cc1ccccc1,4.09% (inactive),–
CC[C@@H](C(=O)[C@@H](C)[C@@H](O)[C@H](C)[C@@H]1O[C@@H]([C@@H](CC)C(=O)O)CC[C@@H]1C)[C@H]1O[C@]2(C=C[C@@H](O)[C@]3(CC[C@@](C)([C@H]4CC[C@](O)(CC)[C@H](C)O4)O3)O2)[C@H](C)C[C@@H]1C,-18.3% (inactive),–
COC(=O)[C@H]1[C@H]2C[C@@H]3c4[nH]c5cc(OC)ccc5c4CCN3C[C@H]2C[C@@H](OC(=O)/C=C/c2cc(OC)c(OC)c(OC)c2)[C@@H]1OC,24.7% [at 32.5 µM] (inactive),–
CC(C)CN(C[C@@H](OP(=O)(O)O)[C@H](Cc1ccccc1)NC(=O)O[C@H]1CCOC1)S(=O)(=O)c1ccc(N)cc1,-3.49% (inactive),–
Cc1cc(O)c2c(c1)O[C@@]1(C)CC[C@H]3C(C)(C)CCCC34CO[C@@H]2[C@H]41 (some centres undefined),–,29.8 µM (active)
NC(=O)Oc1ccc(Cc2ccccc2)cc1,0.818% (inactive),–
CC(C)(CO)[C@@H](O)C(=O)NCCC(=O)NCCSSCCNC(=O)CCNC(=O)[C@H](O)C(C)(C)CO,4.03% (inactive),–
C#C[C@]1(O)CC[C@H]2[C@@H]3CCC4=C(CCC(=O)C4)[C@H]3CC[C@@]21C,2% [at 32.5 µM] (inactive),–
COCC(=O)Nc1cc(Sc2ccccc2)ccc1N=C(NC(=O)OC)NC(=O)OC,-0.141% (inactive),–
COc1ccc2c(=O)c(C)c(-c3ccccc3)oc2c1CN(C)C,-0.558% (inactive),–
CN1C(=O)CN2CCc3ccccc3C2c2cc(Cl)ccc21 (centres undefined),-0.816% (inactive),–

SMILES,"activity change, negative = cytotoxicity",Potency
CCSc1ccc2c(c1)N(CCCN1CCN(C)CC1)c1ccccc1S2,-4.97% [at 32.5 µM] (inactive),–
S=C1SCN(Cc2ccccc2)CN1Cc1ccccc1,-3.42% (inactive),–
CN(C)C=Nc1c(I)cc(I)c(CCC(=O)O)c1I,1.98% (inactive),–
CC(=O)[C@]1(O)Cc2c(O)c3c(c(O)c2[C@@H](O[C@H]2C[C@H](N)[C@H](O)[C@H](C)O2)C1)C(=O)c1c(O)cccc1C3=O,–,26.6 µM (active)
CC(C)c1nc(N(C)S(C)(=O)=O)nc(-c2ccc(F)cc2)c1/C=C/C(O)CC(O)CC(=O)O (centres undefined),-2.63% (inactive),–
CCC[C@@H]1C[C@@H](C(=O)N[C@@H]([C@H]2O[C@H](SC)[C@H](O)[C@@H](O)[C@H]2O)[C@H](C)Cl)N(C)C1,3.1% (inactive),–
N[C@H](CC(=O)O)C(=O)O,-9.76% (inactive),–
CN[C@@H]1[C@@H](O)[C@@H](O[C@@H]2[C@@H](O)[C@H](O[C@H]3O[C@H](CN)[C@@H](O)[C@H](O)[C@H]3O)[C@@H](N)C[C@H]2NC(=O)C(O)CN)OC[C@]1(C)O (some centres undefined),-9.38% (inactive),–
CCOC(=O)C1=C[C@@H](OC(CC)CC)[C@H](NC(C)=O)[C@@H](N)C1,-25.8% (inactive),–
CC[N+](C)(C)Cc1ccccc1Br,12.9% [at 32.5 µM] (inactive),–
CCCCCCOc1ccc(C(=N)N(CCCC)CCCC)c2ccccc12,–,16.8 µM (active)
CCc1ccc(S(=O)(=O)O)cc1,10.9% (inactive),–
CC(C)C(=O)OCC(=O)[C@@]12O[C@H](C3CCCCC3)O[C@@H]1C[C@H]1[C@@H]3CCC4=CC(=O)C=C[C@]4(C)[C@H]3[C@@H](O)C[C@@]12C,-4.61% (inactive),–
C[C@]12CCC(=O)C=C1CC[C@@H]1[C@@H]2[C@@H](O)C[C@@]2(C)[C@H]1CC[C@]2(O)C(=O)COP(=O)(O)O,-10.1% (inactive),–
COC(=O)[C@H]1[C@H]2C[C@@H]3c4[nH]c5ccccc5c4CCN3C[C@H]2C[C@@H](OC(=O)c2cc(OC)c(OC)c(OC)c2)[C@@H]1OC,–,6.68 µM (active) and inactive
CCC(=O)OCC(=O)[C@@]1(OC(=O)CC)[C@H](C)C[C@H]2[C@H]3[C@H]([C@@H](O)C[C@@]21C)[C@@]1(C)C=CC(=O)C=C1C[C@H]3Cl,-8.97% [at 32.5 µM] (inactive),–

# Biological target: Aryl hydrocarbon receptor (Homo sapiens) (UniProt P35869)
# Sequence (P35869 whole entry, looked up): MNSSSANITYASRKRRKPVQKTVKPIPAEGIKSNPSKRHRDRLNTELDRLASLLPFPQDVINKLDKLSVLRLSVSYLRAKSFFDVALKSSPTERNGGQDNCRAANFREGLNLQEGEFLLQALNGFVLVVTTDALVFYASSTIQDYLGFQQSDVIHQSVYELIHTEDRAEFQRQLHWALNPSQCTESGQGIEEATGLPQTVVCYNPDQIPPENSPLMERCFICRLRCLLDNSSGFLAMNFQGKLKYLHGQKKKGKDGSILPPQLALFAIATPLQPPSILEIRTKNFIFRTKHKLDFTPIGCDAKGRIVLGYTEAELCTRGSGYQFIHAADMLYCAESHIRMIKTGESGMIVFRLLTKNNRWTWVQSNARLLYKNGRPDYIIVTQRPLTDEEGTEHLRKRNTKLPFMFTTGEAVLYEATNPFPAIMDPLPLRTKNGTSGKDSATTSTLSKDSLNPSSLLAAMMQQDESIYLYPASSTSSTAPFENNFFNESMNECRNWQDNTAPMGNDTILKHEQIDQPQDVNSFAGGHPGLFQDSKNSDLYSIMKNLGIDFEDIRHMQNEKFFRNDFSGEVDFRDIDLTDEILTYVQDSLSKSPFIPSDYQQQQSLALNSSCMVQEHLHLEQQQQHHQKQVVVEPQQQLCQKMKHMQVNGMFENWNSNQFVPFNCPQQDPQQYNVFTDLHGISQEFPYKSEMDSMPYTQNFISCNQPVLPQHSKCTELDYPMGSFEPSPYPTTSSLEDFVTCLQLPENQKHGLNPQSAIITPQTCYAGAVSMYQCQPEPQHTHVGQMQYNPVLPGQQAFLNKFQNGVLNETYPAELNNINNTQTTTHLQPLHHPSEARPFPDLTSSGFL
# Assay: qHTS assay to identify small molecule that activate the aryl hydrocarbon receptor (AhR) signaling pathway (AID 743085); note: nearly all actives have a fitted effect of over 15% in size;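 for activation: HG2L7.5c1 human HepG2 liver cells with stably integrated DRE-driven firefly reporter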
# Conditions: HepG2 AhR-luc (HG2L7.5c1), luciferase, 24 h; series mostly up to 70.3 µM; activation: at the top concentration
# Method in brief: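 Cell line HG2L7.5c1 (human hepatoma, 20× DRE-luc). Plated, 5 h 37C, compound/DMSO added, 24 h 37C. CellTiter-Fluor 30 min 37C → fluorescence; then ONE-Glo 30 min RT → luminescence.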
SMILES,Potency,activation
O=C1/C(=C\c2cccs2)CCC/C1=C\c1cccs1,23.7 µM (active),–
CC(C)CN(C[C@@H](O)[C@H](Cc1ccccc1)NC(=O)O[C@@H]1CCOC1)S(=O)(=O)c1ccc(N)cc1,–,0.545% (inactive)
CC(C(=O)O)c1ccc(N2Cc3ccccc3C2=O)cc1 (centres undefined),0.0596 µM (active),–
CC[C@@H]1/C=C(\C)C[C@H](C)C[C@H](OC)[C@H]2O[C@@](O)(C(=O)C(=O)N3CCCC[C@H]3C(=O)O[C@H](/C(C)=C/[C@@H]3CC[C@@H](Cl)[C@H](OC)C3)[C@H](C)[C@@H](O)CC1=O)[C@H](C)C[C@@H]2OC,–,4.57% (inactive)
CC[C@@H](C(=O)[C@@H](C)[C@@H](O)[C@H](C)[C@@H]1O[C@@H]([C@@H](CC)C(=O)O)CC[C@@H]1C)[C@H]1O[C@]2(C=C[C@@H](O)[C@]3(CC[C@@](C)([C@H]4CC[C@](O)(CC)[C@H](C)O4)O3)O2)[C@H](C)C[C@@H]1C,–,1.93% (inactive)
CC(C)CN(C[C@@H](OP(=O)(O)O)[C@H](Cc1ccccc1)NC(=O)O[C@H]1CCOC1)S(=O)(=O)c1ccc(N)cc1,–,-1.15% (inactive)
Cc1cc(O)c2c(c1)O[C@@]1(C)CC[C@H]3C(C)(C)CCCC34CO[C@@H]2[C@H]41 (some centres undefined),–,0.163% (inactive)
NC(=O)Oc1ccc(Cc2ccccc2)cc1,–,10.7% (inactive)
CC(C)(CO)[C@@H](O)C(=O)NCCC(=O)NCCSSCCNC(=O)CCNC(=O)[C@H](O)C(C)(C)CO,–,-1.67% (inactive)
C#C[C@]1(O)CC[C@H]2[C@@H]3CCC4=C(CCC(=O)C4)[C@H]3CC[C@@]21C,–,-1.67% [at 32.5 µM] (inactive)
COc1ccc2c(c1)N(C[C@H](C)CN(C)C)c1ccccc1S2,–,-2.08% [at 32.5 µM] (inactive)
COc1ccc2c(=O)c(C)c(-c3ccccc3)oc2c1CN(C)C,11.9 µM (active),–
CN1C(=O)CN2CCc3ccccc3C2c2cc(Cl)ccc21 (centres undefined),4.73 µM (active),–
CCSc1ccc2c(c1)N(CCCN1CCN(C)CC1)c1ccccc1S2,–,3.7% [at 32.5 µM] (inactive)
S=C1SCN(Cc2ccccc2)CN1Cc1ccccc1,–,2.95% (inactive)
CN(C)C=Nc1c(I)cc(I)c(CCC(=O)O)c1I,–,2.49% (inactive)
CC(=O)[C@]1(O)Cc2c(O)c3c(c(O)c2[C@@H](O[C@H]2C[C@H](N)[C@H](O)[C@H](C)O2)C1)C(=O)c1c(O)cccc1C3=O,inactive,–
COC(=O)C1=C(C#N)NC(C)=C(C(=O)OC(C)C)C1c1cccc([N+](=O)[O-])c1 (centres undefined),–,2.23% (inactive)
CC(C)c1nc(N(C)S(C)(=O)=O)nc(-c2ccc(F)cc2)c1/C=C/C(O)CC(O)CC(=O)O (centres undefined),–,0.527% (inactive)
CCC[C@@H]1C[C@@H](C(=O)N[C@@H]([C@H]2O[C@H](SC)[C@H](O)[C@@H](O)[C@H]2O)[C@H](C)Cl)N(C)C1,–,-0.302% (inactive)
N[C@H](CC(=O)O)C(=O)O,–,-0.0032% (inactive)
CN[C@@H]1[C@@H](O)[C@@H](O[C@@H]2[C@@H](O)[C@H](O[C@H]3O[C@H](CN)[C@@H](O)[C@H](O)[C@H]3O)[C@@H](N)C[C@H]2NC(=O)C(O)CN)OC[C@]1(C)O (some centres undefined),–,2.95% (inactive)
CCOC(=O)C1=C[C@@H](OC(CC)CC)[C@H](NC(C)=O)[C@@H](N)C1,–,1.52% (inactive)
CC[N+](C)(C)Cc1ccccc1Br,–,-1.5% [at 32.5 µM] (inactive)
CCCCCCOc1ccc(C(=N)N(CCCC)CCCC)c2ccccc12,–,-14.2% (inactive)
CCc1ccc(S(=O)(=O)O)cc1,11.9 µM (active),–
CCC(=O)OCC(=O)[C@@]1(OC(=O)CC)[C@H](C)C[C@H]2[C@H]3[C@H]([C@@H](O)C[C@@]21C)[C@@]1(C)C=CC(=O)C=C1C[C@H]3Cl,–,-0.36% [at 32.5 µM] (inactive)

# Reference: PubChem BioAssay (Tox21)
